Screens: PubChem, National Center for Advancing Translational Sciences (NCATS)
HCMV inh: inhibitors of human cytomegalovirus. activity change, negative = inhibition, % at 57.5 µM. actives 4.5% (n = 410,000). HFF cells, HCMV-luciferase reporter, 72 h; hits give low values; in the data active means activity change below about -60%; inconclusive means no clear call, values can overlap the other calls; inactive means above about -39%
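Luciferase read-out from HCMV-luciferase-infected HFFs (MOI 1 PFU/cell) 72 h post infection at 37C; compounds added after 16 h cell attachment; activity normalized between buffer-only basal and Salinomycin (10uM) inhibitor controls.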
Lassa entry inh: inhibitors of Lassa virus binding or cell entry; actives 1.2% (n = 300,000); Potency, µM (highest dose often 37.9 µM), for inactives: at the top dose activity change, negative = inhibition, most hits filed as inhibitors; Lassa virus pseudotype entry inhibition, cell reporter; AID 540256; calls by dose curve; tested in HEK293 cells; further: potency means the concentration at half of the fitted maximal effect; nearly all actives have a fitted effect of over 50% in size
FMDV inh: antivirals against foot and mouth disease virus | FMDV antiviral cell-based qHTS | Potency, µM (series often up to 57.9 µM), for the others: top-dose activity change, negative = inhibition, hits mostly inhibitors | actives 1.2% (n = 410,000) | AID 1159524; calls by dose curve; tested in HEK293T cells; further: read-out not given here; potency means the concentration at half of the fitted maximal effect; nearly all actives have a fitted effect of over 45% in size
MARV entry inh: Marburg virus entry inhibition. AID 540276. Potency, µM (series often up to 37.8 µM), inactives show top-dose activity change, negative = inhibition, usual class: inhibitors. Marburg virus pseudotyped entry inhibition, cell reporter. actives 1.8% (n = 300,000); calls by dose curve; tested in HEK293 cells; further: potency means the concentration at half of the fitted maximal effect
* marks the source's active call; other numbers are inactive results; u = inconclusive; x = not tested or not shown; ! = repeats disagree; [ ] = remark or other dose. This is a sample that favours compounds with a hit; in the whole collection about 6.2% have one here. On the % scale 0 is the no-effect control and ±100 the full control effect.

SMILES | HCMV inh | Lassa entry inh | FMDV inh | MARV entry inh
CCc1ccc(C2Sc3ccccc3NC3=C2C(=O)c2ccccc23)cc1 (configuration not stated) | -84.5* | u | 54.4% | u
COc1ccc(C(C)=O)cc1COC(=O)C1CC(=O)N(Cc2ccccc2)C1 (configuration not stated) | 23.1 | -4.8% | -15.7% | -2.3%
c1ccc(-c2csc3ncnc(NCc4ccccn4)c23)cc1 | -89.4* | x | 15.8µM* | x
Cc1ccccc1OCCC(=O)N1CCN(S(=O)(=O)c2ccc(Cl)cc2)CC1 | -26.5 | u | -27.5% | u
N=c1ccn(Cc2ccc(Cl)c(Cl)c2)cc1 | -97.1* | -29.3% | u | u
CCCc1nnc(NC(=O)CCC(=O)NCc2ccccc2OC)s1 | -3.4 | 15.8% | -2.0% | 4.8%
O=C(NCCc1ccc(Cl)cc1)Nc1ccc(F)cc1 | -30.7 | -3.4% | 12.5% | 4.1%[46.1 µM]
CCN(CC)S(=O)(=O)c1cc(NC(=O)C2CC(=O)N(Cc3ccccc3)C2)ccc1Cl (configuration not stated) | -63.0* | x | 11.2µM* | x
O=C(Nc1cc(S(=O)(=O)Nc2ccc(Cl)cc2)ccc1O)c1ccc(S(=O)(=O)N2CCCCCC2)cc1 | 21.2 | u | -17.4% | u
O=C(N/N=C/c1cc(Cl)ccc1O)c1ccccc1Br | -100.1* | x | 19.4% | x
CCCCc1ccc(NC(=S)Nc2ccc(Cl)c(S(=O)(=O)N(C)C)c2)cc1 | -62.9* | u | -17.3% | u
CCOC(=O)[C@]12Cc3cc(Cl)ccc3[C@H]1N(C)C(=O)c1ccccc12 | 67.9 | x | u | x
Nc1c(C(=O)N2CCOCC2)sc2nc3c(cc12)CCCC3 | u | u | 11.2µM* | u
COc1cc(/C=N/NC(=O)/C(=C\c2ccc([N+](=O)[O-])cc2)NC(=O)c2ccccc2)cc(OC)c1O | 3.8 | -15.3% | 20.4% | 2.6%
Cc1cc(C)c2nc3sc(C(=O)N4CCOCC4)c(N)c3cc2c1 | -93.7* | x | -46.5% | x
Cc1ccc(SCC(=O)OCC(=O)N(C)CC(=O)Nc2ccc(F)cc2)cc1C | -4.7 | -0.7% | 6.3% | u
O=C(CSc1nnc(Nc2ccccc2F)s1)NCC1CCCO1 (configuration not stated) | -6.7 | -0.8%[46.1 µM] | 13.3% | u
FC(F)(F)c1ccccc1-n1c(-c2ccco2)n[nH]c1=S | u | -4.5%[46.1 µM] | 14.1µM* | -8.0%[46.1 µM]
CCn1cc2nc(SCC(=O)Nc3ccccc3F)n(Cc3ccccc3)c(=O)c2n1 | -18.7 | x | -8.5% | x
CCc1cc2c3c(c1)C1(C(=O)N3C(C)(C)CC2C)C(C#N)=C(N)N2C(=C1C#N)Nc1ccccc12 (configuration not stated) | u | 12.6µM* | u | u
COc1ccc(OC)c(-c2csc(NC(=O)Cc3cccs3)n2)c1 | 33.7 | 0.316µM* | 25.7% | -8.3%
CCN1CCN(c2nc(N)c([N+](=O)[O-])c(Nc3ccc(C)cc3)n2)CC1 | 15.8 | -1.7% | -15.8% | 5.3%
COc1ccc(OC)c(S(=O)(=O)NCc2ccc3c(c2)CCN3C(=O)c2cccc(C)c2)c1 | -79.9* | u | -8.4% | x
COc1ccc(C(=O)Nc2cc(C)nn2-c2cccc(F)c2)cc1 | -35.3 | -16.6%[46.1 µM] | 28.7% | -11.8%[46.1 µM]
CCOc1ccccc1NC(=O)CCCc1nc2ccccc2c(=O)[nH]1 | -86.5* | 3.0% | 3.1% | 16.0%
SMILES | HCMV inh | Lassa entry inh | FMDV inh | MARV entry inh
COc1ccc(-c2cc(N3CCCC3)n3ncnc3n2)cc1 | -97.5* | -11.2% | u | -22.4%[46.1 µM]
Cc1nc(C)c(C(=O)Nc2ncc([N+](=O)[O-])s2)o1 | u | 5.62µM* | -92.1% | u
COc1ccc2c(C)c(C(=O)O)oc2c1 | -14.1 | 4.9% | -14.0% | 4.6%
Cc1ccccc1[C@@H](OCCN(C)C)c1ccccc1 | x | x | x | -36.1%
COc1cc(NC(=O)c2cc(-c3ccc(Cl)c(Cl)c3)on2)cc(OC)c1OC | -18.0 | u | -16.1% | -3.8%[46.1 µM]
O=C(c1ccc(-n2c(SCc3cccc(F)c3)nc3ccccc3c2=O)cc1)N1CCOCC1 | -62.9* | 17.6% | u | -4.7%
CC(=O)N1N=C(c2cccc(O)c2)CC1c1cccs1 (configuration not stated) | -9.9 | x | -21.7% | x
Oc1ccc(CCC2CCCCN2Cc2nc(C3CC3)no2)cc1 (configuration not stated) | -39.3 | -27.9% | -3.6% | 3.1%[46.1 µM]
COc1ccc(N2C(=O)CC(Cc3ccccc3)C2=O)cc1 (configuration not stated) | 5.9 | 3.5% | 27.8% | 8.6%
COc1ccc2[nH]c(=O)c(CN(CCc3cccc(C)c3)C(C)=O)cc2c1 | -19.6 | -5.9% | -26.1% | 12.8%
Cc1onc(-c2ccc(Cl)cc2)c1-c1ccnc(SCC(=O)Nc2cc(Cl)cc(Cl)c2)n1 | -14.6 | u | -16.0% | 7.94µM*
COc1ccc(CCNc2cc(C)nc3c(-c4ccc(Cl)cc4)cnn23)cc1OC | 34.2 | -4.0% | -28.3% | -11.5%
C[C@@]12C(=O)Nc3cc(Cl)ccc3C(=O)N1[C@H]1c3cc(Br)ccc3OC[C@@H]1[C@@H]2c1ccccc1 | -64.3* | x | -10.6% | x
COc1cc2c(cc1NC(=O)c1ccc(C(C)(C)C)cc1)CCCC2 | -90.3* | 1.41µM* | -10.5% | 4.47µM*
Cc1cc(Cl)c(S(=O)(=O)N2CCN(c3ccccn3)CC2)cc1OCC(=O)NC1CCCCC1 | -76.9* | x | 22.4µM* | x
c1ccc2nc(-c3ccc(N4CCOCC4)cc3)ccc2c1 | -26.7 | 3.66µM* | -0.9% | 2.31µM*
Cc1ccc(NC(=O)COc2ccccc2)cc1S(=O)(=O)N1CCCCC1 | -15.1 | x | -21.9% | x
COc1ccc(-c2noc(-c3ccc4c(c3)OCO4)n2)cc1 | 77.7 | -8.7% | 26.0% | u
COc1ccc(C(C(=O)NC2CCCC2)N(Cc2ccccc2)C(=O)c2nsc(Cl)c2Cl)cc1 (configuration not stated) | 8.1 | u | x | u
Fc1cccc(F)c1-n1c(CN2CCCCC2)csc1=S | -68.0* | -12.6%[46.1 µM] | -24.7% | 6.31µM*
COc1ccccc1NC(=S)N(Cc1ccco1)Cc1cc2ccc(C)c(C)c2[nH]c1=O | u | u | -21.7% | 11.2µM*
O=C(COc1ccccc1)c1cn(Cc2ccccc2)c2ccccc12 | -62.5* | 4.1% | -14.2% | u
COc1cccc(NC(=O)CSc2nc3ccccc3cc2Cc2ccccc2)c1 | -18.4 | 11.9% | x | u
COc1ccc(-c2c[n+]3c4n2CCCCC4=C(c2ccc(Br)cc2)C3)cc1 | -99.7* | -85.0% | -6.9% | u
CC(=O)Nc1cc(C(F)(F)F)ccc1OCC1CCCO1 (configuration not stated) | -7.7 | 14.0% | -14.8% | u
CC1CCCCN1c1ncnc(N)c1[N+](=O)[O-] (configuration not stated) | -77.3* | x | -17.8% | -5.2%[46.1 µM]
O=C(Cn1c(-c2ccccc2)c[n+]2ccsc12)c1ccccc1 | -61.6* | x | 49.5% | x
CCOc1ccc(C(=O)Nc2ccc3nc(SCC(=O)N(C)c4ccccc4)sc3c2)cc1 | u | -38.0%[46.1 µM] | u | u
CCCn1nc(C(=O)Nc2cc(OCC)c(N3CCOCC3)cc2OCC)c2ccccc2c1=O | -92.4* | x | u | x
